This passage reports binding signal results from paper PMC13541613, “GHT-SELEX demonstrates unexpectedly high intrinsic sequence specificity and complex DNA binding of many human transcription factors”.

What all share (test): HT-SELEX; 20 mM HEPES pH 7, 140 mM KCl, 5 mM NaCl, 1 mM K2HPO4, 2 mM MgSO4, 100 uM EGTA, ZnSO4, 0.1% Tween20; room temperature, 1 h; high values mean tight binding
Common to all, as to conditions: protein: ivt; tags: eGFP (N-terminal); dsDNA, one strand shown

Experiment [1] deals with ZNF721 full-length (Homo sapiens, UniProt Q8TF20-2 1-923). In short, it runs like this: (§1)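 Full-length or DNA-binding-domain forms of a tagged transcription factor were produced in HEK293 lysate or cell-free extract and immobilised on beads. Incubation with a randomized 40-base DNA library ran for 1 h at room temperature in HEPES/KCl low-stringency buffer with Tween20, after which bound DNA was washed, heat-eluted, PCR-amplified over successive cycles and Illumina-sequenced. Binding strength is given as the relative k-mer count in selected reads, higher for tighter binding.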

Experiment [2] has as its target ZNF721 DBD1 (Homo sapiens, UniProt Q8TF20-2 29-461). The essentials:
as §1

The target in experiment [3] is ZNF721 DBD2 (Homo sapiens, UniProt Q8TF20-2 395-923). In short, it runs like this: as §1
Sequence of ZNF721 DBD2 (Q8TF20 383-911): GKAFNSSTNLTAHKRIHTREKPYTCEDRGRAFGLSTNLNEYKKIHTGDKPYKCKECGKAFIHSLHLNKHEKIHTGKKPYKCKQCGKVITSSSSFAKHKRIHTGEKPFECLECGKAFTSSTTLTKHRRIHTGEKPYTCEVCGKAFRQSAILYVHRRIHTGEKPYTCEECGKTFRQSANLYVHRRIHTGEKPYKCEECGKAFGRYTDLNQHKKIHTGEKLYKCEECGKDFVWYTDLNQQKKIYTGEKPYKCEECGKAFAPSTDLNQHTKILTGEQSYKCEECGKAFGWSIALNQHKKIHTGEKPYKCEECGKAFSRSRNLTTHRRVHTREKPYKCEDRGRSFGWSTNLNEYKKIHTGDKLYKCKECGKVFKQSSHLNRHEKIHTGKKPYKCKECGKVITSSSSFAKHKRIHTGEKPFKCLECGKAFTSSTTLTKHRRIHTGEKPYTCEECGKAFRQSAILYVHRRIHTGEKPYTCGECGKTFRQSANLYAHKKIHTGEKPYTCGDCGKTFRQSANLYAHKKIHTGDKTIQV

Sequence of ZNF721 DBD1 (Q8TF20 17-449): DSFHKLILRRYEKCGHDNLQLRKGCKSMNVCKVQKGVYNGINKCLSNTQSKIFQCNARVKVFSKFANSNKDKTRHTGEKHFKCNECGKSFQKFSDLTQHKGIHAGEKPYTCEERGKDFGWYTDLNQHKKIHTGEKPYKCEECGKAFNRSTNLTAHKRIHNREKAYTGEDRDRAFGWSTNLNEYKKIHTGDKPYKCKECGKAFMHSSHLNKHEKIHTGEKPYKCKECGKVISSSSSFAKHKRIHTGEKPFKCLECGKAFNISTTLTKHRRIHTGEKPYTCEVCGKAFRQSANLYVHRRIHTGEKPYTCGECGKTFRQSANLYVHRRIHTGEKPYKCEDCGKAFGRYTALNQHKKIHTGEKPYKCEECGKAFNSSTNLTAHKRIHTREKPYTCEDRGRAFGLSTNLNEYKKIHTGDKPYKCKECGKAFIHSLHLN
Sequence of ZNF721 full-length (Q8TF20 other isoform, or with tags, fused parts or gaps): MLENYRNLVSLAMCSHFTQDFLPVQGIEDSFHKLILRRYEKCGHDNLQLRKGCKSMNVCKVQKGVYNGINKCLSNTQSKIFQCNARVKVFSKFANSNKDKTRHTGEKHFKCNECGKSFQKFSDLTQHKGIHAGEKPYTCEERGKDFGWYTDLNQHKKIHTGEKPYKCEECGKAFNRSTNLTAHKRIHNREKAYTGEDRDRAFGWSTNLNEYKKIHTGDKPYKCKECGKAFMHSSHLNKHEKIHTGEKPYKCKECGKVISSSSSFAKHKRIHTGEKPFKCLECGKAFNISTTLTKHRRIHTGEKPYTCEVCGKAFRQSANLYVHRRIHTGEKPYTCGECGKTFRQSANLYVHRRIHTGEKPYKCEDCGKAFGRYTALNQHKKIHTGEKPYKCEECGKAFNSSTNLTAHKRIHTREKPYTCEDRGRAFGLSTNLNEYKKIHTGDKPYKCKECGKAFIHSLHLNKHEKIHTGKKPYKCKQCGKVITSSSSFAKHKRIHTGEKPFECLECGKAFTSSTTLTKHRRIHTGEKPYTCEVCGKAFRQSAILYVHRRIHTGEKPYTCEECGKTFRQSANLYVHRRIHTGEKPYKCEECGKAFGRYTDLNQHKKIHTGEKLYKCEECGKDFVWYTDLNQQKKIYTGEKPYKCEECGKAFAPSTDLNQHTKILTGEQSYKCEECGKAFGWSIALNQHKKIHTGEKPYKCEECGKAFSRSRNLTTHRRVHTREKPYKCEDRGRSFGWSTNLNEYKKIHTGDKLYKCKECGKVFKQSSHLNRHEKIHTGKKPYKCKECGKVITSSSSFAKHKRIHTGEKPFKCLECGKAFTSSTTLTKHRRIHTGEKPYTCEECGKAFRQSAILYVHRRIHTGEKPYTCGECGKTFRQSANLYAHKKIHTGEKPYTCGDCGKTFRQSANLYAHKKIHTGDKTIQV

In the case of CCCACCGCCC, the binding signal in experiment [1] is 0.319 relative 10-mer count; in experiment [2], 0.0135 relative 10-mer count; in experiment [3], 0.00551 relative 10-mer count.

As for CCGCCCGCCC, the binding signal in experiment [1] was 0.136 relative 10-mer count; in experiment [2], 0.00495 relative 10-mer count; in experiment [3] it was 0.00192 relative 10-mer count.

Take CCACCCCGCC: the binding signal in experiment [1] was determined as 0.263 relative 10-mer count; in experiment [2] it was 0.00894 relative 10-mer count; in experiment [3] it was 0.00503 relative 10-mer count.

Regarding CACCCCCCAC, the binding signal in experiment [1] worked out at 0.248 relative 10-mer count; in experiment [2] it was 0.0103 relative 10-mer count; in experiment [3] it was 0.00527 relative 10-mer count.

On to CCCCTCCCTC, for which the values for the binding signal in experiment [1], in experiment [2] and in experiment [3] were 0.159 relative 10-mer count, 0.00789 relative 10-mer count and 0.00336 relative 10-mer count, respectively.

For CCTGCCCCCC, the values for the binding signal in experiment [1], in experiment [2] and in experiment [3] were 0.103 relative 10-mer count, 0.00454 relative 10-mer count and 0.00132 relative 10-mer count, respectively.

Take CCTCCCCCCC: the binding signal in experiment [1] amounted to 0.236 relative 10-mer count; in experiment [2], 0.0115 relative 10-mer count; in experiment [3], 0.00707 relative 10-mer count.

CCCTCCCCCG: the binding signal in experiment [1] came out at 0.145 relative 10-mer count; in experiment [2], 0.00555 relative 10-mer count; in experiment [3] it was 0.00467 relative 10-mer count.

On to AGTGTATCCA, for which the binding signal in experiment [1] was found to be 0.248 relative 10-mer count; in experiment [2] it was 0.11 relative 10-mer count; in experiment [3], 0.197 relative 10-mer count.

As to CCACCCCCTC, the binding signal is 0.182 relative 10-mer count in experiment [1], 0.00982 relative 10-mer count in experiment [2] and 0.00312 relative 10-mer count in experiment [3].

In the case of CCAACCCCCA, the binding signal in experiment [1] amounted to 0.13 relative 10-mer count; in experiment [2], 0.00486 relative 10-mer count; in experiment [3] it was 0.00168 relative 10-mer count.

With GCTTTTTTCA, the values for the binding signal in experiment [1], in experiment [2] and in experiment [3] were 0.21 relative 10-mer count, 0.076 relative 10-mer count and 0.0334 relative 10-mer count, respectively.

For the sequence CGTCCCCACC, the binding signal is 0.115 relative 10-mer count in experiment [1], 0.00541 relative 10-mer count in experiment [2] and 0.00467 relative 10-mer count in experiment [3].

Regarding AGCCCACCCC, the binding signal turned out to be 0.12 relative 10-mer count in experiment [1], 0.00583 relative 10-mer count in experiment [2] and 0.0209 relative 10-mer count in experiment [3].

For the sequence CCCCCCTCAC, the binding signal in experiment [1] was determined as 0.103 relative 10-mer count; in experiment [2], 0.00482 relative 10-mer count; in experiment [3] it was 0.00443 relative 10-mer count.

As to ACCCCCCCAC, the values for the binding signal in experiment [1], in experiment [2] and in experiment [3] were 0.169 relative 10-mer count, 0.00697 relative 10-mer count and 0.00695 relative 10-mer count, respectively.

For the sequence GGGGGGGGGA, the values for the binding signal in experiment [1], in experiment [2] and in experiment [3] were 0.116 relative 10-mer count, 0.00486 relative 10-mer count and 0.00192 relative 10-mer count, respectively.

For the sequence TGTGTATGAA, the binding signal was 0.169 relative 10-mer count in experiment [1], 0.203 relative 10-mer count in experiment [2] and 0.00228 relative 10-mer count in experiment [3].

For the sequence CCCCCTCCCA, the binding signal in experiment [1] worked out at 0.157 relative 10-mer count; in experiment [2], 0.00784 relative 10-mer count; in experiment [3] it was 0.00455 relative 10-mer count.

For CCCACCCCTA, the figures for the binding signal in experiment [1], in experiment [2] and in experiment [3] were 0.119 relative 10-mer count, 0.00431 relative 10-mer count and 0.00324 relative 10-mer count, respectively.

As to CCCACCCAGC, the values for the binding signal in experiment [1], in experiment [2] and in experiment [3] were 0.106 relative 10-mer count, 0.00307 relative 10-mer count and 0.003 relative 10-mer count, respectively.

Turning to GGGGGAGGGA, the binding signal in experiment [1] worked out at 0.151 relative 10-mer count; in experiment [2] it was 0.00936 relative 10-mer count; in experiment [3], 0.00384 relative 10-mer count.

CCCGCCCTCC: the binding signal in experiment [1] was found to be 0.158 relative 10-mer count; in experiment [2], 0.00803 relative 10-mer count; in experiment [3], 0.0018 relative 10-mer count.

In the case of CACCCCCCCA, the binding signal in experiment [1] amounted to 0.16 relative 10-mer count; in experiment [2], 0.00716 relative 10-mer count; in experiment [3], 0.00443 relative 10-mer count.

As to CCCAAACCCC, the figures for the binding signal in experiment [1], in experiment [2] and in experiment [3] were 0.109 relative 10-mer count, 0.00298 relative 10-mer count and 0.00168 relative 10-mer count, respectively.

In the case of CGCCCCCTCC, the values for the binding signal in experiment [1], in experiment [2] and in experiment [3] were 0.135 relative 10-mer count, 0.00605 relative 10-mer count and 0.00407 relative 10-mer count, respectively.

Take CCTCCCCCTC: the binding signal stood at 0.15 relative 10-mer count in experiment [1], 0.00807 relative 10-mer count in experiment [2] and 0.00467 relative 10-mer count in experiment [3].

For the sequence ACCCCCCGCC, the binding signal in experiment [1] worked out at 0.137 relative 10-mer count; in experiment [2], 0.00555 relative 10-mer count; in experiment [3], 0.00384 relative 10-mer count.

CCACCCCCGA: the binding signal was determined as 0.104 relative 10-mer count in experiment [1], 0.00298 relative 10-mer count in experiment [2] and 0.00264 relative 10-mer count in experiment [3].

As for AGCATACCCT, the binding signal was 0.346 relative 10-mer count in experiment [1], 0.0443 relative 10-mer count in experiment [2] and 0.416 relative 10-mer count in experiment [3].
